# In all, about 69,000 compounds went through this assay and about 1,000 (1.4%) showed an effect of 50% or more. Many of the other results were omitted from the sample, so strong results are more common in it than they were.
# System: Leishmania donovani
# Assay: Leishmania intramacrophage assay
# Assay type: functional, organism-based
# Design: scale not given: in the data most compounds retested in dose-response had high values
smiles,measurement,setting,value
CC1CN(C(=O)C2(c3cccc(F)c3)CCOCC2)CCO1 (centres undefined),Percent Effect,"30.3 µM, […]",18.33%
O=C(NCCCN1CCc2ccccc2C1)c1ccccc1Cl,Percent Effect,30 µM,53%
O=C(NCCCN1CCc2ccccc2C1)c1ccccc1Br,Percent Effect,30 µM,36.73%
Cc1ccccc1C(=O)NCCCN1CCc2ccccc2C1,Percent Effect,30 µM,9.574%
N#Cc1ccc(OCC(O)CN2CCC(Cn3cccn3)CC2)cc1 (centres undefined),Percent Effect,30 µM,5.34%
Cc1cnc(N2C[C@@H]3CN(C4CCOC4)CCC[C@]3(C(=O)O)C2)nc1.O=C(O)C(F)(F)F (some centres undefined),Percent Effect,"30.3 µM, […]",51.36%
O=C(O)C(F)(F)F.O=C(O)[C@]12CCCN(C3CCOC3)C[C@H]1CN(c1nncs1)C2 (some centres undefined),Percent Effect,"30.3 µM, […]",23.22%
O=C(O)C(F)(F)F.O=C(O)[C@]12CCCN(CC3CCOC3)C[C@H]1CN(c1ncccn1)C2 (some centres undefined),Percent Effect,"30.3 µM, […]",22.4%
CC(C)(C)OC(=O)N1CCCC[C@H]1C(=O)NCc1nccs1,Percent Effect,"30 µM, 30.03 µM",12.63%
CCc1c(C)sc(NC(=O)CN2CCOCC2)c1C(=O)OC,Percent Effect,"30.3 µM, […]",-39.48%
CCc1c(C)sc(NC(=O)CN2CCN(CC)CC2)c1C(=O)OC,Percent Effect,"30 µM, 30.03 µM",52.48%
CCOC(=O)c1c(NC(=O)CN2CCN(C(C)=O)CC2)sc(C)c1C,Percent Effect,"30.3 µM, […]",29.91%
Cc1cc(NC(=O)CN2CCCC2c2c(C)nn(C)c2Cl)on1 (centres undefined),Percent Effect,30 µM,24.03%
CCc1cc(CN(C)C(=O)c2cnn[nH]2)on1,Percent Effect,"30.3 µM, […]",12.71%
CCc1cc(CN(C)C(=O)c2cnon2)on1,Percent Effect,"30.3 µM, […]",11.76%
CCc1cc(CN(C)C(=O)c2cc(=O)[nH]c(=O)[nH]2)on1,Percent Effect,"30.3 µM, […]",53.82%
CCN1CCN(C(=O)c2cc(-c3cccs3)cs2)CC1,Percent Effect,"30.3 µM, […]",-1.143%
Cc1ccc(Cl)cc1NC(=O)C1CSc2ncc(C)c(=O)n2C1 (centres undefined),Percent Effect,"30.3 µM, […]",17.12%
COc1cccc(CN(C)c2ncc(C(N)=O)cc2Cl)c1,Percent Effect,"30.3 µM, […]",-8.015%
CCc1ncc(C(=O)NCCNc2ncnc3sccc23)s1,Percent Effect,"30.3 µM, […]",26.76%
CCc1nc(C)c(C(=O)NCCNc2ncnc3sccc23)s1,Percent Effect,"30.3 µM, […]",59.68%
Cc1ncc(C(=O)NCCNc2ncnc3sccc23)s1,Percent Effect,"30.3 µM, […]",20.47%
CC1(C)CCC(C(=O)N2CCCO2)c2ccccc21 (centres undefined),Percent Effect,"30.3 µM, […]",9.47%
CN(C)S(=O)(=O)N1CCC(c2c(C(N)=O)sc3ccccc23)C1 (centres undefined),Percent Effect,"30.3 µM, […]",31.42%
NC(=O)Nc1cccc(F)c1C(=O)NC1CCCC1,Percent Effect,"30.3 µM, […]",3.755%
Cc1cccnc1C(Cc1ccsc1)NCc1cnc(N(C)C)nc1 (centres undefined),Percent Effect,"30.3 µM, […]",17.18%
COc1ccc(CNC(Cc2ccsc2)c2ncccc2C)cc1OC (centres undefined),Percent Effect,"30.3 µM, […]",25.36%
CC(C)Oc1cccc(CNC(Cc2ccsc2)c2nccs2)c1.Cl (centres undefined),Percent Effect,"30.3 µM, […]",-38.1%
COc1cccc(OC)c1CNC(Cc1ccsc1)c1ccc(C)cn1 (centres undefined),Percent Effect,"30.3 µM, […]",99.68%
COc1ccc(CNC(Cc2ccsc2)c2ccc(C)cn2)cc1OC.Cl (centres undefined),Percent Effect,"30.3 µM, […]",12%
COc1ccc(CNC(Cc2ccsc2)c2ccc(C)cn2)c(OC)c1 (centres undefined),Percent Effect,"30.3 µM, […]",62.45%
N#Cc1c2n(c3c(=O)[nH]cnc13)CCCCC2,Percent Effect,"30.3 µM, […]",19.13%
Cc1ccccc1CNCc1cc(Cl)ccc1O,Percent Effect,"30.3 µM, […]",-18.5%
Cc1ccc(C)c(NCc2nc3n(n2)CCCCC3)c1,Percent Effect,"30.3 µM, […]",-6.245%
CSc1cccc(CN(C)C(=O)c2ccc(C3CCCNC3)cc2)c1 (centres undefined),Percent Effect,"30.3 µM, […]",52.27%
CSc1cccc(CN(C)C(=O)c2cccc(C3CCCNC3)c2)c1 (centres undefined),Percent Effect,"30.3 µM, […]",27.95%
CN(Cc1ccc2c(c1)OCO2)C(=O)c1ccc(C2CCCNC2)cc1 (centres undefined),Percent Effect,"30.3 µM, […]",4.185%
CC(C)NC(=O)c1noc2c1CN(Cc1cnn(C)c1)CC2,Percent Effect,"30.3 µM, […]",0.4989%
Cc1noc(C)c1C(=O)NCc1ccc(N2CCCCCC2)nc1,Percent Effect,30 µM,36.14%
CNc1nc(C)cc(NCc2cc(C)cc3c(C)c(C)[nH]c23)n1,Percent Effect,"30.3 µM, […]",35.88%
CCc1[nH]c2c(CNc3nc(C)cc(NC)n3)cc(C)cc2c1C,Percent Effect,"30.3 µM, […]",89.36%
CCc1[nH]c2c(CNc3nccc(N)n3)cc(C)cc2c1C,Percent Effect,"30.3 µM, […]",21.52%
CNc1cc(C)nc(NCc2cc(C)cc3c(C)c(C)[nH]c23)n1,Percent Effect,"30.3 µM, […]",-40.33%
CCc1[nH]c2c(CNc3cc(C)nc(NC)n3)cc(C)cc2c1C,Percent Effect,"30.3 µM, […]",71.01%
CCc1[nH]c2c(CNc3cncc(C(=O)OC)n3)cc(C)cc2c1C,Percent Effect,"30.3 µM, […]",-70.43%
CC(C)c1ccc(S(=O)(=O)NC2CCN(CC(F)(F)F)C2)cc1 (centres undefined),Percent Effect,"30.3 µM, […]",20.88%
O=C(CC1CCCC1)N1CCCC1c1ccc(CN2CCOCC2)cn1 (centres undefined),Percent Effect,"30.3 µM, […]",7.793%
COc1ccccc1CN1C[C@@H](F)[C@@H](OCc2nc3ncccc3[nH]2)C1,Percent Effect,"30.3 µM, […]",33.82%
CCC(NC(=O)Cn1ccc(=O)n(C)c1=O)c1ccc(OC)cc1 (centres undefined),Percent Effect,"30.3 µM, […]",24.09%
CCc1ocnc1C(=O)Nc1ccc2ccn(CCN(C)C)c2c1,Percent Effect,"30.3 µM, […]",-1.774%
COCC1CC2(CCN(Cc3ccccn3)CC2)CN1c1ncccn1.O=C(O)C(F)(F)F.O=C(O)C(F)(F)F.O=C(O)C(F)(F)F (centres undefined),Percent Effect,"30.3 µM, […]",-16.53%
COCC1CC2(CCN(Cc3nccs3)CC2)CN1Cc1ccccn1.O=C(O)C(F)(F)F.O=C(O)C(F)(F)F.O=C(O)C(F)(F)F (centres undefined),Percent Effect,"30.3 µM, […]",50.9%
COCC(=O)N1CCC2(CC1)CC(COC)N(Cc1ccccn1)C2.O=C(O)C(F)(F)F (centres undefined),Percent Effect,"30.3 µM, […]",12.17%
O=C(O)C(F)(F)F.O=C1CC[C@H]2[C@H](CCN2C(=O)C2CCOCC2)N1Cc1ccncc1,Percent Effect,"30 µM, 30.03 µM",15.79%
CS(=O)(=O)c1ccc(CNC(=O)N2CCC(c3ccccc3)CC2)cc1,Percent Effect,"30 µM, 30.03 µM",-1.511%
Cc1cc(CN2C[C@@H]3CN(C(=O)c4cccn4C)CCO[C@@H]3C2)no1.O=C(O)C(F)(F)F,Percent Effect,"30.3 µM, […]",11.08%
Cn1cc(CN2C[C@@H]3CN(C(=O)c4cccn4C)CCO[C@@H]3C2)cn1,Percent Effect,"30.3 µM, […]",58.31%
Cn1cccc1C(=O)N1CCO[C@@H]2CN(Cc3ccco3)C[C@@H]2C1,Percent Effect,"30.3 µM, […]",19.73%
COCC1CN(CC2CC2)Cc2nn(CC3CC3)cc21.O=C(O)C(F)(F)F (centres undefined),Percent Effect,"30.3 µM, […]",8.658%
O=C1OCCN1CCOc1nc(-c2ccccc2Cl)no1,Percent Effect,"30 µM, 30.03 µM",4.618%
Cc1cnc(NC(=O)C(C)n2ccc(C(F)(F)F)n2)s1 (centres undefined),Percent Effect,"30.3 µM, […]",59.23%
Cc1ccc(NC(=O)C(C)n2ccc(C(F)(F)F)n2)nc1 (centres undefined),Percent Effect,"30.3 µM, […]",38.05%
CC(C(=O)Nc1ccc(Cl)cn1)n1ccc(C(F)(F)F)n1 (centres undefined),Percent Effect,"30.3 µM, […]",46.39%
Cc1cc(C(=O)N2CCCCC2C)ccc1NC(=O)N1CCOCC1 (centres undefined),Percent Effect,30 µM,22%
O=C(O)C(F)(F)F.c1cnc(N2Cc3nccn3CC(COc3cccnc3)C2)nc1 (centres undefined),Percent Effect,"30.3 µM, […]",5.012%
CN(C)c1ncc(-c2cncn2CCc2ccc3c(c2)OCCO3)cn1.Cl,Percent Effect,"30.3 µM, […]",20.21%
Cc1cccc(C2(C(=O)NCCCn3cccn3)CC2)c1,Percent Effect,"30 µM, 30.03 µM",17.4%
Cc1ccc(C)c(C(=O)N2CCOC(CCN(C)C)C2)c1 (centres undefined),Percent Effect,"30.3 µM, […]",10.51%
Cc1ccc(C(C(=O)NCCN2CCC(CO)CC2)N(C)C)cc1 (centres undefined),Percent Effect,"30.3 µM, […]",25.71%
Cc1ccc(C(CCNCCCN(C)C)C2CCOC(C)(C)C2)cc1.O=C(O)C(=O)O (centres undefined),Percent Effect,"30.3 µM, […]",85.22%
CCN(CC)CCCNCC1CCOC(C)(C)C1 (centres undefined),Percent Effect,"30.3 µM, […]",15.48%
COCCn1ccc2cc(C(=O)NC3CCOC(C)(C)C3)ccc21 (centres undefined),Percent Effect,"30.3 µM, […]",4.385%
Cc1ccc(C(CCNCCN(C)C)C2CCOC(C)(C)C2)cc1.O=C(O)C(=O)O (centres undefined),Percent Effect,"30.3 µM, […]",99.98%
CCc1noc(C(C)N2CCC(C)CC2)n1 (centres undefined),Percent Effect,30 µM,28.8%
Cn1nc(COc2cccnc2)c2c1CCN(c1cnccn1)C2.O=CO.O=CO,Percent Effect,"30 µM, 30.03 µM",-2.364%
CCCn1nc(C)c(C(=O)N(C)[C@@H]2CC[C@@H](OC)[C@@H]2O)c1C,Percent Effect,"30.3 µM, […]",19.04%
CC(C(=O)Nc1ccc(N2CCCC2)nc1)n1cccn1 (centres undefined),Percent Effect,30 µM,19.04%
Cc1noc(C)c1CCCNC(=O)C1CCN(C(C)C)CC1,Percent Effect,"30.3 µM, […]",24.48%
Cc1nc2cc(CNC(=O)C3CC(=O)N(C4CCCC4)C3)ccc2n1C (centres undefined),Percent Effect,"30.3 µM, […]",2.689%
Cc1nc2cc(CNC(=O)C3CC(=O)N(CCN(C)C)C3)ccc2n1C (centres undefined),Percent Effect,"30.3 µM, […]",7.725%
CCN1CC(C(=O)NCc2ccc3c(c2)nc(C)n3C)CCC1=O (centres undefined),Percent Effect,"30.3 µM, […]",73.45%
CC(C)c1cc(C(=O)O)nc2[nH]c(=O)[nH]c(=O)c12,Percent Effect,"30.3 µM, […]",-5.63%
CCCc1nc(CN2CCCN(Cc3nccn3C)CC2)no1,Percent Effect,30 µM,36.47%
O=C(c1cc[nH]n1)N1CCc2ccc(S(=O)(=O)N3CCOCC3)cc2C1,Percent Effect,"30.3 µM, […]",52.38%
O=C(c1ccc[nH]1)N1CCc2cc(S(=O)(=O)N3CCOCC3)ccc2C1,Percent Effect,"30.3 µM, […]",17.1%
O=C(c1ccc[nH]1)N1CCc2ccc(S(=O)(=O)N3CCOCC3)cc2C1,Percent Effect,"30.3 µM, […]",-1.46%
c1cncc(-c2nc3c(c(NCC4(c5ccncc5)CC4)n2)CCC3)c1,Percent Effect,"30.3 µM, […]",33.94%
Cl.NC1CCc2nc(-c3cccnc3)nc(Nc3ccc(F)cc3)c2C1 (centres undefined),Percent Effect,"30.3 µM, […]",94.83%
CC(O)CNc1nc(-c2cccnc2)nc2c1CCC2 (centres undefined),Percent Effect,"30.3 µM, […]",13.01%
CN(CC1CCCO1)c1nc(-c2cccnc2)nc2c1CCNCC2 (centres undefined),Percent Effect,"30.3 µM, […]",34.58%
CCc1noc(CNc2nc(-c3cccnc3)nc3c2CCNCC3)n1,Percent Effect,"30.3 µM, […]",27.11%
CNS(=O)(=O)CC(=O)NC(C)Cc1ccc(-c2ccccc2)cc1 (centres undefined),Percent Effect,"30.3 µM, […]",32.54%
CN(CCN(C)S(=O)(=O)CC1CCOCC1)c1ccccc1,Percent Effect,"30.3 µM, […]",4.21%
Fc1ccccc1NCc1nc2n(n1)CCCCC2,Percent Effect,"30.3 µM, […]",-12.91%
O=C(C1=CC2(CCNCC2)c2ccccc21)N1CCCC1,Percent Effect,"30 µM, 30.03 µM",-18.75%
O=C(Nc1ccccc1)C1=CC2(CCNCC2)c2ccccc21,Percent Effect,"30 µM, 30.03 µM",52.55%
CC(=O)N1CCC2(C=C(C(=O)NC3CC3)c3ccccc32)CC1,Percent Effect,"30.3 µM, […]",1.849%
Cc1nn(CCn2ccnc2-c2cc3n(n2)CCCNC3)c(C)c1Cl,Percent Effect,"30 µM, 30.03 µM",27.54%
COc1ccc(CN2CCCCCC2c2cccs2)c(OC)c1 (centres undefined),Percent Effect,"30.3 µM, […]",16.39%

# Source: ChEMBL document CHEMBL3988442, “University of Dundee, Small-Polar-MMV Screening Library” (2021)
